Screens deposited in PubChem BioAssay by National Center for Advancing Translational Sciences (NCATS).
Nrf2 ARE act: qHTS of Nrf2 Activators. AREc32 ARE-luciferase reporter (MCF7-derived line), luminescence, 24 h. Potency, µM (series often up to 46.1 µM), inactives show at the highest dose activation, usual class: activators. actives 0.31% (n = 410,000). AID 624171, 2012; further: potency means the concentration at half of the fitted maximal effect; % of control where 0% means no effect; nearly all actives have a fitted effect of over 65% in size
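ARE-driven firefly luciferase activity in AREc32 cells measured after a 24 hr compound exposure at 37 deg C, using Steady-Glo reagent and a 30 min room-temperature hold.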
ClpP mod: qHTS Assay for Activators of ClpP | purified B. subtilis ClpP, FRET peptide cleavage, 20 min | Potency, µM (doses to about 57.5 µM), inactives show at the top dose activity change, negative = active | actives 1.9% (n = 340,000) | AID 651965, 2013 | ATP-dependent Clp protease proteolytic subunit (Bacillus subtilis (strain 168)), P80244; active means well fitted falling curve with a large enough effect; inconclusive means small, poorly fitted or top-dose-only effect; inactive means no such curve, though single readings can be large or run the other way; further: potency means the concentration at half of the fitted maximal effect; the source files actives as falling curves though it sought activators and does not explain the sign; nearly all actives have a fitted effect of over 65% in size
Target sequence (P80244 whole entry, looked up): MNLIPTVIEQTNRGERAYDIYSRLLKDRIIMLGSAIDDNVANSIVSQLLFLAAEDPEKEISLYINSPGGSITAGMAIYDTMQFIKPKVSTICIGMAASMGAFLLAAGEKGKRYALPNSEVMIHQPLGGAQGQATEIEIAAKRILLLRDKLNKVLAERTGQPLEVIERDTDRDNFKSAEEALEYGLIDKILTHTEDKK
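Buffer: 100 mM Tris/HCl pH8, 100 mM KCl, 0.05% low protease BSA, 2.5% glycerol, 0.01% Tween-20. ClpP 10 microg/mL final; 20 min RT; delta FRET normalized to ADEP and DMSO controls.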
p53 reactivator: qHTS assay for re-activators of p53 using a Luc reporter | Potency, µM (highest dose often 92.2 µM), without a hit: top-dose activity change, positive = activation, most hits filed as activators | actives 0.063% (n = 320,000) | H1299 p53-A138V BP100-luciferase reporter, luminescence, 24 h; further: potency means the concentration at half of the fitted maximal effect; % of control where 0% means no effect; nearly all actives have a fitted effect of over 45% in size
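H1299 (p53-null), stable ts p53-A138V + BP100-Luc; 1000 cells/well, Opti-MEM/10% FBS; cpd 4 pt, 1:5; 24 h, 37 deg C, 5% CO2; detection reagent 10 min RT; luminescence.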
miR-21 act: qHTS Assay for Modulators of miRNAs and/orActivators of miR-21; HeLa miR-21 FLuc reporter, luciferase, 48 h; Potency, µM (highest dose often 38.3 µM), without a hit: top-dose activity change, positive = activation, hits mostly activators; 340,000 tested, under 10 active; AID 2288, 2010;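 further: % of control where 0% means no effect; miR-21 action dims this reporter so a rising signal means less miR-21 action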
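Compounds were titrated across several concentrations (up to approximately 40 uM) and incubated 48 hours with HeLa miR-21-FLuc reporter cells (miR-21 target sequence downstream of FLuc, endogenous miR-21). Readout was firefly luciferase luminescence after lytic detection reagent.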
A549 viability: Nrf2 qHTS screen for inhibitors: counterscreen for cytotoxicity; A549 ARE-Fluc cells, CellTiter-Fluor viability, 18-24 h; Potency, µM (titrated, usually from 46 µM), for the others: top-dose activity change, negative = cytotoxicity, hits mostly inhibitors; actives 0.16% (n = 390,000); AID 504648, 2011; further: potency means the concentration at half of the fitted maximal effect; on the % scale 0 is the no-effect control and ±100 the full control effect
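A549 ARE_Fluc cells in 5% FBS OPTI-MEM were exposed to compounds in concentration-response for 18-24 h at 37 deg C. Viability was read by CellTiter-Fluor fluorescence (Ex 405/Em 525) after 30 min, before the luciferase read.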
Nrf2 block: Nrf2 qHTS screen for inhibitors; A549 ARE-Fluc reporter, luciferase luminescence, 18-24 h; Potency, µM (highest dose often 46 µM), for inactives: at the highest dose activity change, negative = inhibition, actives largely listed as inhibitors; actives 2.1% (n = 360,000); AID 504444, 2011; further: potency means the concentration at half of the fitted maximal effect; on the % scale 0 is the no-effect control and ±100 the full control effect; nearly all actives have a fitted effect of over 60% in size
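Concentration-response testing used A549 ARE_Fluc cells at 5000 cells/well. Following an 18-24 h compound incubation, viability was read by fluorescence (Ex 405/Em 525) and luciferase output by luminescence.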
Numbers without * were called inactive; ? = inconclusive; · = no result given; [ ] = another dose, or the depositor's remark. Hits are enriched below; roughly 3.7% of the tested compounds scored in any of these assays. Unless noted, the call rests on the fitted dose curve; in most records, active means well fitted curve in the direction sought with a large enough effect; inconclusive means small, poorly fitted or top-dose-only effect, or another doubt; inactive means no such curve, though single readings can be large; an effect the other way counts as inactive or inconclusive.

SMILES | Nrf2 ARE act | ClpP mod | p53 reactivator | miR-21 act | A549 viability | Nrf2 block
c1ccc(N2CCCCC2)c(Nc2nc3ccccc3n3cnnc23)c1 | 4.3% | · | -0.3% | 2.9% | 0.9% | ?
O=C(N/N=C\c1ccc(CNS(=O)(=O)c2ccccc2)o1)C(=O)Nc1ccc(F)cc1 | 0.6%[9.22 µM] | -4.2% | 8.7% | -25.9% | -4.7% | 2.6%
COc1cc2c(cc1NC(=S)Nc1cccc(C(F)(F)F)c1)oc1ccccc12 | 3.8% | 31.6µM* | 20.0% | -4.5% | -3.1% | -14.7%
O=C(Cn1c(=O)n(-c2ccccc2)c(=O)c2ccc(C(=O)NCc3ccc4c(c3)OCO4)cc21)Nc1ccc(F)c(Cl)c1 | -0.2% | -4.8% | · | -2.3% | -9.3% | ?
COCCCNC(=S)Nc1cc2oc3ccccc3c2cc1OC | -0.9% | -23.9% | -2.7% | 14.9% | -2.7% | -13.6%
Cc1ccc(C(=O)N/C(=C\c2ccc(Cl)cc2)C(=O)NC2CCCCC2)cc1 | 0.5% | -3.3% | · | 1.5% | -15.3% | -19.0%
COc1ccc2c(c1)CCc1c(C(=O)Nc3ccn(Cc4ccc(C)cc4)n3)noc1-2 | -0.3% | -2.4% | -11.0% | -4.9% | -25.2% | 16.4µM*
COc1ccc(C2=CC(c3cccc(C)c3)n3nnnc3N2)cc1 (stereo not given) | 10.6% | 31.6µM* | · | -5.5% | 7.9% | -3.6%
Cc1cc(C(C)(C)C)cc(C)c1S(=O)(=O)N1CC(=O)Nc2ccccc21 | -0.9% | · | -1.7% | -3.0% | 0.8% | -17.0%
O=C(Cc1ccc(Cl)cc1)Nc1cccc(-c2nnc(-c3ccco3)o2)c1 | 0.2% | ? | -4.0% | -1.3% | 8.7% | ?
O=C(CCl)NCCCCCCCCCNC(=O)CCl | 11.2µM* | -3.8% | -24.0% | ? | ? | -13.3%
C=CC[C@@H](CC(=O)N(CCO)Cc1ccccc1)C(=O)N[C@@H](COC(=O)[C@@H](CC=C)Cc1ccc(F)cc1)Cc1ccccc1 | -4.7% | 1.3% | 5.3% | · | ? | 23.1µM*
CCCCCCCCCCOC(=O)Cn1c(COc2ccc(OC)cc2)[n+](C)c2ccccc21 | -3.2% | 0.4% | 9.3% | ? | ? | 20.6µM*
C=CC[C@H](CC(=O)N(CCO)Cc1ccccc1)C(=O)NC[C@H](OC(=O)[C@@H](CC=C)Cc1ccc(F)cc1)c1ccccc1 | -4.7% | -0.2% | -11.8% | · | ? | 18.4µM*
Cc1[nH]n(-c2ccc(Cl)cc2)c(=O)c1C(=O)c1ccccc1 | 3.1% | · | 3.4% | 23.0% | ? | 20.6µM*
O=S(=O)(NCc1ccncc1)c1ccccc1 | 0.2% | 0.1% | -1.2% | 10.7% | -14.5% | ?
CCc1cc(C(=O)N2CCCc3ccccc32)sc1C | 0.1% | -0.5% | · | · | -3.2% | 24.2%
Cc1cccc(OCC(=O)Nc2ccc3c(C)cc(=O)oc3c2)c1 | 0.6% | 12.6µM* | 5.6% | -10.9% | -2.2% | -9.5%
CCOC(=O)c1c(C)[nH]c(C)c1C(=O)CSc1nc2ccccc2c(=O)n1-c1ccccc1C | 5.9% | 28.2µM* | -17.6% | -7.5% | ? | ?
O=C(NCC(c1ccco1)S(=O)(=O)c1ccc(Cl)cc1)c1ccc(C(F)(F)F)cc1 (stereo not given) | 8.6% | -0.6% | · | 12.6% | -0.1% | ·
CSc1cccc(NC(=O)C(C)C)c1 | 1.3% | · | 17.4% | -3.0% | 0.0% | 1.4%
O=C(c1ccc(Oc2ccc([N+](=O)[O-])cc2)cc1)N1CCCCCC1 | 0.3%[9.22 µM] | · | · | 10.6% | -10.3% | 5.8µM*
O=C(CN1CCN(c2ncc(C(F)(F)F)cc2Cl)CC1)NCCNc1ncc(C(F)(F)F)cc1Cl | 0.2% | 2.2% | -0.3% | -0.7% | ? | 14.6µM*
CCC1(C)NC(=O)N(CC(=O)NCC(=O)Nc2c(C)cc(C)cc2C)C1=O (stereo not given) | -0.2% | -3.1% | 17.7% | · | 10.4% | -21.7%
O=C(Nc1cccc(-c2nnc(-c3ccco3)o2)c1)c1ccccc1 | 2.5% | · | -1.4% | 12.0% | 2.5% | ?
Cc1ccc2scc(N3CCCCC3)c(=O)c2c1 | 0.9% | -7.7% | · | -45.0% | -12.1% | ·
O=C(Nc1cccc(-c2nnc(-c3ccco3)o2)c1)C(c1ccccc1)c1ccccc1 | -0.4% | 11.2µM* | 3.8% | -8.8% | -26.3% | 20.6µM*
O=C(Cc1ccccc1[N+](=O)[O-])NCc1ccc2c(c1)OCO2 | 3.0% | 31.6µM* | ? | -62.9% | 14.4% | ?
CNc1nc(-c2ccccn2)nnc1-c1ccccc1 | 2.6% | 3.3% | ? | 4.8% | ? | 11.2µM*
